ClpP mod: qHTS Assay for Activators of ClpP | purified B. subtilis ClpP, FRET peptide cleavage, 20 min | Potency, µM (highest dose often 57.5 µM), without a hit: at the top dose activity change, negative = active | ATP-dependent Clp protease proteolytic subunit (Bacillus subtilis (strain 168)), P80244 | hit rate 1.9% among 340,000; active = well fitted falling curve with a large enough effect; inconclusive = small, poorly fitted or top-dose-only effect; inactive = no such curve, though single readings can be large or run the other way; note: potency is the fitted concentration of half-maximal effect; the source files actives as falling curves though it sought activators and does not explain the sign; nearly all actives have a fitted effect of over 65% in size
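FRET quenching reversal measured ClpP activation: 10 microg/mL B. subtilis ClpP at pH 8 with the FRET-FV decapeptide, read at 430 nm after 320 nm excitation. The 20-min minus 0-min signal was scaled between DMSO/no-enzyme wells and ADEP (5.8 microM final).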
uPA surface inh: inhibitors of cell surface uPA generation. Potency, µM (highest dose often 38.3 µM), for inactives: top-dose activity change, negative = inhibition, hits mostly inhibitors. hit rate 0.31% among 330,000. AID 540303. cell surface uPA generation assay, qHTS; active = well fitted inhibition curve with a large enough effect; inconclusive = small, poorly fitted or top-dose-only effect; inactive = no such curve, though single readings can be large or run the other way; tested in mouse RAW 264.7 cells; note: potency is the fitted concentration of half-maximal effect; % is set by controls: 0 for no effect and ±100 for the full control effect; nearly all actives have a fitted effect of over 55% in size
TCR activator: T cell receptor activation. Potency, µM (series often up to 9.22 µM), for inactives: top-dose activation of IL-2 secretion, actives largely listed as activators. 330,000 tested, under 10 active. primary human leukocytes, anti-CD3, IL-2 HTRF, 48 h; note: % of control where 0% means no effect
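IL-2 release read by HTRF sandwich (Eu cryptate donor, d2 acceptor, 665 nm emission) after 48 hr exposure of primary human leukocytes to compound together with anti-CD3 beads in the absence of co-stimulatory signals.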
Sfp PPTase inh: Sfp phosphopantetheinyl transferase inhibition. Q9F4F7. Biochemical Sfp PPTase activity, qHTS. Potency, µM, without a hit: largest response in the series, negative = inhibition, usual class: inhibitors. hit rate 3.5% among 310,000. AID 1490;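 note: the enzyme is Sfp with the accession as filed and its product quenches rhodamine fluorescence; potency is the fitted concentration of half-maximal effect; 0% = enzyme reaction without inhibitor and -100% = no enzyme wells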
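Reaction rates are the 30-min fluorescence difference (ex 525, em 598 nm) in wells containing 15 nM Sfp, 5 uM rhodamine-CoA and 12.5 uM BHQ-2-YbbR at pH 7.6 with 10 mM MgCl2.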
Starred values were filed as active, the others as inactive; ? = inconclusive; nt = no result shown; ! = repeats disagree; [ ] = dose if it differs, or a comment. Shown are actives, neighbours in structure and some others; about 4.2% of the full set was active somewhere. Unless noted, calls come from the whole dose curve; as a rule, active = well fitted curve in the direction sought with a large enough effect; inconclusive = small, poorly fitted or top-dose-only effect, or another doubt; inactive = no such curve, though single readings can be large; an effect the other way counts as inactive or inconclusive.

SMILES	ClpP mod	uPA surface inh	TCR activator	Sfp PPTase inh
O=C1NC(=O)C(=Cc2cc(Cl)ccc2OCc2ccc(C(=O)O)cc2)C(=O)N1	?	-9%	-2%	50µM*
COc1ccc(CNC(=O)C[C@H]2C[C@H](C(=O)N3CCCCC3)[C@@]3(CCc4ccccc4)c4[nH]c5ccc(Cl)cc5c4CCN3C2=O)cc1OC	0%	?	3%[46.1 µM]	nt
COc1ccc(-c2nc3ccccc3c(=O)n2-c2ccc(OC)cc2)cc1	0%	2%	4%	-1%
CC(=O)OC1CCC23C(=O)OC45CCC(C6=CC(=O)OC6)C4(C)CCC2C5CCC3(O)C1 (stereo unspecified)	nt	nt	nt	5%
CC(C)N1CCN(Cc2cccc([N+](=O)[O-])c2)CC1	nt	-1%	-10%	79µM*
CCC12CCCN3CCC4(c5ccc(OC)c(O)c5N(C(C)=O)C4CC1)C32 (stereo unspecified)	nt	nt	nt	12%
CCOc1ccc(C=C2C(=O)NC(=S)NC2=O)cc1OCC	-2%	-5%	-2%	nt
CCCCCSc1cc(OC)c(CCN)cc1OC	0%	-8%	9%	?
CC/C=C\C[C@@H](/C=C/C=C\C/C=C\C/C=C\CCCC(=O)O)OO	nt	nt	nt	-5%
Cc1cc(C=C2C(=O)NC(=S)NC2=O)c(C)n1C1CCCC1	nt	-3%	0%	40µM*
O=c1oc(C2(O)CCCCC2)cc2ccc(-c3ccc4[nH]ccc4c3)cc12	-19%	?	-6%	nt
CCCN1[C@@H]2C[C@@H](O)CC[C@@H]2C[C@H]1C(=O)OC	nt	nt	nt	-4%
NC(N)=N/N=C/c1ccc(N(c2ccccc2)c2ccccc2)cc1	5%	-8%	-5%	40µM*
COC(=O)[C@]1(C)CC[C@@]2(C)CC[C@@]3(C)C4=CC=C5C(=CC(=O)C(O)=C5C)[C@@]4(C)CC[C@@]3(C)C2C1 (stereo partly specified)	nt	nt	nt	-85%
C/C=C1/CN2CC[C@]34C(=C(C=O)[C@@H]1C[C@H]23)Nc1c(O)cccc14	nt	nt	nt	-14%
O=C(Nc1cccc(F)c1)N1CCCC2(CCN(C(=O)Oc3ccccc3)CC2)C1	nt	nt	nt	9%
O=c1[nH]c(=S)n(C2CC2)c(O)c1C=Nc1ccc2c(c1)OCO2	nt	-1%	-7%	56µM*
Nc1c(C(=O)NCC2CCCO2)c2nc3ccccc3nc2n1Cc1ccco1 (stereo unspecified)	nt	2%	-2%	4µM*
Cc1cccc(OCC(=O)N2CCN(Cc3cccnc3)CC2)c1	28µM*	3%	nt	10%
O=C(CCCN1CCC2(CC1)C(=O)N(Cc1cccc(F)c1)CN2c1ccccc1)c1ccc(F)cc1	nt	nt	nt	71µM*
CCC1/C=C/C=CCC(C)C(O)[C@@](C)(O)C(=O)C(C)C(O)C(C)C(=O)C(C)C(O)C(C)C=CC(=O)O[C@H]2C(C)C(CC1)O[C@]1(CCC(C)C(CC(C)O)O1)C2C (stereo partly specified)	nt	nt	nt	-4%
COc1ccc(/C=N\N=C(N)N)cc1	nt	-10%	-2%	13%
CCN1CC2(COC(=O)c3ccccc3N)CCC(OC)C34C5CC6C(OC)CC(O)(C5C6OC)C(O)(C(OC)C23)C14 (stereo unspecified)	16µM*	9%	-1%	17%
O=[N+]([O-])c1ccc(Cl)c([N+](=O)[O-])c1	-3%	1.3µM*	7%	nt
CSc1ccc(CN2CCN(C(=O)COc3cccc(C)c3)CC2)cc1	0%	1%	5%	71µM*
SMILES	ClpP mod	uPA surface inh	TCR activator	Sfp PPTase inh
COc1cc(/C=C2\C(=O)NC(=O)N(c3ccccc3)C2=O)cc(OC)c1O	-5%	nt	2%	22µM*
C=C1C(=O)O[C@@H]2C[C@@H](C)[C@@H]3C=CC(=O)[C@@]3(C)[C@@H](OC(=O)CC(=O)O[C@H]3[C@@H]4C(=C)C(=O)O[C@@H]4C[C@@H](C)[C@@H]4C=CC(=O)[C@]43C)[C@H]12	2%	-95%	5%	22µM*
CC(C)(O)C1C2OC(=O)C1[C@]1(O)C[C@H]3O[C@]34C(=O)O[C@H]2[C@]14C (stereo partly specified) (tested in a mixture with another compound)	nt	nt	nt	8%
Cc1c(O)cccc1C(=O)N[C@@H](CSc1ccccc1)[C@H](O)CN1C[C@H]2CCCC[C@H]2C[C@H]1C(=O)NC(C)(C)C	1%	?	0%	11%
CN(C)c1ccc(/C=C2\CCCN=C2c2cccnc2)cc1	nt	nt	nt	-14%
C[C@@H]1O[C@@H](O[C@@H]2C=C3CC[C@@H]4[C@@H](CC[C@]5(C)[C@H](c6ccc(=O)oc6)CC[C@@]45O)[C@@]3(C)CC2)[C@H](O)[C@H](O)[C@H]1O	0%	nt	nt	nt
Cc1cccc(N2C(=O)/C(=C/c3ccc(CN(CCC#N)S(C)(=O)=O)o3)C(=O)NC2=S)c1	-3%	-6%	2%	13µM*
COCCCNC(=O)c1c(N)n(Cc2ccco2)c2nc3ccccc3nc12	4%	9%	4%	13µM*
Nc1c(C(=O)NC2CCCC2)c2nc3ccccc3nc2n1CC1CCCO1 (stereo unspecified)	-28%	-2%	0%	-13%
COCCCn1c(N)c(C(=O)OCCOC)c2nc3ccccc3nc21	-2%	10%	-8%	6%
COc1ccc(CC2C(=O)N(c3ccccc3)C(=O)N(c3ccccc3)C2=O)c(OC)c1	-2%	-2%	-1%	-1%
CCN(CC)c1ccc(C=C2C(=O)NC(=S)NC2=O)cc1	1%	-4%	1%	3.2µM*
CC1CCC2C(C)C(=O)OC3OC4(C)CCC1C32OO4 (stereo unspecified)	nt	-12%	4%	89µM*!
CC1N(P(=O)(c2ccccc2)c2ccccc2)CC(O)(c2ccccc2)CC12CC2 (stereo unspecified)	nt	nt	nt	-4%
CN1C(=O)C(C2CCCCC2)C(=O)N(C)C1=O	0%	3%	-5%	nt
CCOC(OCC)P(=O)(O)CCCN	nt	nt	nt	20%
CSCC[C@H](NC(=O)[C@@H](NC(=O)CNC(=O)[C@H](CC(=O)O)NC(=O)[C@H](CCSC)NC(=O)[C@@H](N)Cc1ccc(O)cc1)[C@@H](C)O)C(=O)N[C@@H](CO)C(=O)N[C@@H](CCC(N)=O)C(=O)N[C@H](C(=O)O)C(C)C	nt	nt	nt	2%
O=C1NC(=O)N(Cc2ccccc2)C(=O)/C1=C\C=C\c1ccco1	nt	-11%	2%	-26%
O=C1C(Cc2cnc[nH]2)NC(=S)N1c1ccccc1 (stereo unspecified)	nt	-4%	-5%	50µM*
O=C1NC(=O)N(c2ccc3c(c2)OCO3)C(=O)/C1=C/c1cccs1	nt	3%	-1%	11µM*
O=C1c2ccccc2C(=O)N1SC1CCCCC1	0%	-4%	6%	10µM*
Nc1c(C(=O)OCC2CCCO2)c2nc3ccccc3nc2n1Cc1cccs1 (stereo unspecified)	19%	11%	-3%	?
C=CC[N+]1(C)CCC23c4c5ccc(O)c4O[C@H]2C(=O)CC[C@@]3(O)C1C5 (stereo partly specified)	nt	nt	nt	56µM*
Cc1cc2oc(=O)cc(-c3ccccc3)c2c(C)c1-c1ccc(CO)cc1	-2%	-10%	2%[46.1 µM]	126µM*
COc1ccc(CC2C(=O)NC(=O)N(c3ccccc3)C2=O)c(OC)c1 (stereo unspecified)	0%	1%	14%	89µM*
CN(C)c1ccc(C=C2C(=O)NC(=S)NC2=O)cc1	-2%	0%	-1%	nt
CC(=O)O[C@H]1C[C@@H](O[C@@H]2[C@H](C)O[C@H](O[C@@H]3[C@H](C)O[C@H](O[C@@H]4CC[C@@]5(C)[C@@H](CC[C@]6(C)[C@]5(C)C[C@H](O)[C@]5(C)[C@@H](C7=CC(=O)OC7)CC[C@@]56O)C4)C[C@@H]3O)C[C@@H]2O)O[C@@H](C)[C@H]1O[C@H]1O[C@@H](CO)[C@@H](O)[C@@H](O)[C@@H]1O	nt	nt	nt	19%
COc1ccc([C@H]2CC(=O)C=C(c3c(OC)cccc3OC)C2)cc1	-1%	2.2µM*	2%	nt
